In ChEMBL document CHEMBL3988442, “University of Dundee, Small-Polar-MMV Screening Library” (2021):

Legend:
[1] = target: T1, Aspartate--tRNA(Asp/Asn) ligase (Mycobacterium tuberculosis (strain ATCC 25618 / H37Rv)) (UniProt P9WFW3); test: Assay for Asp RNA synthetase-1 from Mycobacterium tuberculosis; assay type: functional; parameters: scale not given: direction of the effect not stated beside the values; details: 30 µM; further: in the data most compounds retested in dose-response had high values
T1 sequence (whole entry): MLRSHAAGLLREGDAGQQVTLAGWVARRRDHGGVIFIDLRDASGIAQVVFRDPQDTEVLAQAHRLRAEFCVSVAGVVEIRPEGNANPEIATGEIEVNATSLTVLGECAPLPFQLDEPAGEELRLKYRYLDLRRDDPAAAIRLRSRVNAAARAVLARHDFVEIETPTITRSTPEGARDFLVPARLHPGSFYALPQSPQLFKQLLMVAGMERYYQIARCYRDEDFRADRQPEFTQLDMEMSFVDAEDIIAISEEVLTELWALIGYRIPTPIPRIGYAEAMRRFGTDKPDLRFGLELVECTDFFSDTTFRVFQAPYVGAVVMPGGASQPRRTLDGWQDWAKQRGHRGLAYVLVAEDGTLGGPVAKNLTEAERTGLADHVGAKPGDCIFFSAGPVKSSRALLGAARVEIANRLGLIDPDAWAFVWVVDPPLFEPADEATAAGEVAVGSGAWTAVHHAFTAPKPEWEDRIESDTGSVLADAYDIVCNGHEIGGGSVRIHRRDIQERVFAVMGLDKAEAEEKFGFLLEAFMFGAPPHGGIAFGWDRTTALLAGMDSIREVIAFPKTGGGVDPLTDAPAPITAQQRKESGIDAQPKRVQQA

[2] = target: Shiga toxin 2 (Escherichia coli O157:H7) (UniProt P09385+P09386); test: E. coli 0.157:H7 Shiga Toxin SOP - stx2 screening assay; assay type: functional; parameters: scale not given: direction of the effect not stated beside the values; details: 30 µM

Row | Structure (SMILES) | Percent Effect [1] | Percent Effect [2]
1 | c1cnc(N2CCC3(CCN(CC4CC4)CC3)CC2)nc1 | 0.564% | 6.17%
2 | N#Cc1ccc(F)c(CN2CCCC2Cn2cccn2)c1 (stereo unspecified) | 0.262% | 1.36%
3 | Cn1ccc(CN2CCC(c3ccccc3)CC2)cc1=O | 4.58% | -3.12%
